# Assay results from PubChem BioAssay (NCATS).
# Results filed as inconclusive are left out. Where a call stands in place of a potency, no number is given. Unmarked numbers belong to inactive results. Activity calls are given as the source filed them. Calls come from the whole dose curve; as a rule, active = well fitted inhibition curve with a large enough effect; inconclusive = small, poorly fitted or top-dose-only effect; inactive = flat fitted curve, though single readings scatter.
# Target: Calcium and integrin-binding protein 1 (Homo sapiens) (UniProt Q99828)
# Test: Primary qHTS for Identification of Calcium Integrin Binding Protein 1 (CIB1) Competitor (AID 1508620);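 note: GST tagged CIB1 binding a fluorescein labelled alphaIIb integrin peptide tracer; top concentration of the series differs between compounds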
# Details: CIB1-GST / FITC-alphaIIb peptide fluorescence polarization; series mostly up to 114 µM
# Procedure, shortened: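 Fluorescence polarization competition: CIB1-GST (1 uM final) preincubated with compound 15 min at room temperature, then FITC-labeled alphaIIb peptide (100 nM final) added for another 15 min. Polarization read at Ex 480/Em 540.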
# Chain of Calcium and integrin-binding protein 1 (Homo sapiens) (Q99828 whole entry, looked up): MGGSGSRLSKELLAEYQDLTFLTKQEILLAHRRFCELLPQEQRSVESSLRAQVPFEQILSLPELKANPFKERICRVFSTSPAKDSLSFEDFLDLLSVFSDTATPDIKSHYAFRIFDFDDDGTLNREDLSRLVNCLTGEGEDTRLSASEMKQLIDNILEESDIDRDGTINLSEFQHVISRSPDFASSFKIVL
SMILES,Potency,"activity change, negative = inhibition"
C[C@@H]1CN(Cc2ccccc2)C[C@H]1c1nc2c(cnn2C2CCOCC2)c(=O)[nH]1,inactive,
COc1c(Nc2ncc(Cl)c(N[C@H]3[C@@H](C(N)=O)[C@@H]4C=C[C@H]3C4)n2)ccc2c1CC[C@@H](N1CCOCC1)CC2,inactive,
CC(=O)/C=C/[C@H]1[C@](C)(O)[C@@H](O)[C@H](OC(C)=O)C2C(C)(C)CCC[C@@]21C (stereo not given in full),inactive,
CC(=O)O[C@H]1C[C@@](O)(C(C)C)C2[C@@H](OC(=O)c3ccc(O)cc3)C[C@@]3(C)O[C@H]3C[C@]21C (stereo not given in full),inactive,
CC(=O)OC[C@]12[C@H](OC(C)=O)C(=O)[C@@H]3[C@@H](OC(C)=O)[C@@]14O[C@@]3(C)COC(=O)c1cccnc1[C@@H](C)[C@H](C)C(=O)O[C@@H]([C@H](O)[C@@H]2OC(C)=O)[C@]4(C)O,inactive,
COC(=O)C1=COC(O[C@@H]2O[C@H](CO)[C@@H](O)[C@H](O)[C@H]2O)[C@H]2[C@@H]1[C@H](OC(=O)CCc1ccc(O)cc1)C[C@]2(C)O (stereo not given in full),inactive,
O=C1NC(Cc2c[nH]c3ccccc23)C(=O)NC1Cc1c[nH]c2ccccc12 (stereo not given),inactive,
CC(O)/C=C/C1(O)C2(C)COC1(C)CC(O)C2 (stereo not given),inactive,
CN(CCc1ccc(Nc2ncc(-c3cccnc3)s2)cc1)Cc1ccccc1,inactive,
CC/C=C\CC1C(=O)C=CC1(CCCCCCCC(=O)O)OC(C)=O (stereo not given),inactive,
C[C@@H]1CC[C@]2(C(=O)O[C@@H]3O[C@H](CO)[C@@H](O)[C@H](O)[C@H]3O)CC[C@]3(C)C(=CCC4[C@@]5(C)C[C@@H](O)[C@H](O)[C@@](C)(C(=O)O[C@H]6[C@H](O)C[C@@]7(C)C(CC[C@]8(C)C7CC=C7[C@H]9[C@](C(=O)O[C@@H]%10O[C@H](CO)[C@@H](O)[C@H](O)[C@H]%10O)(CC[C@@H](C)[C@@]9(C)O)CC[C@]78C)[C@@]6(CO)C(=O)O)C5CC[C@]43C)[C@@H]2[C@]1(C)O (stereo not given in full),,3.8% [at 12.4 µM]
Cc1cc(C)nc(NS(=O)(=O)c2ccc(NC(=S)NC(=O)COc3ccc(Br)cc3Cl)cc2)n1,inactive,
N[C@H]1Cc2ccccc2N(O)C1=O,inactive,
CC(=O)c1ccc(O[C@@H]2O[C@H](CO)[C@@H](O)[C@H](O)[C@H]2O)cc1,inactive,
OCC(CO[C@@H]1O[C@H](CO)[C@@H](O)[C@H](O)[C@H]1O)c1ccc2c(c1)OCO2 (stereo not given in full),inactive,
COc1cc(OC)cc(C(=O)Nc2ccc(Cl)c(-c3nc4ccc(N(C)C)cc4[nH]3)c2)c1,inactive,
C=C(C)C1CC[C@]2(C(=O)O)CC[C@]3(C(=O)O)[C@H](CCC4[C@@]5(C)CC[C@H](O)C(C)(C)C5CC[C@]43C)C12 (stereo not given in full),inactive,
C=C1C(=O)OC2CC(C)=C(C(C)CCCO)C(O)C12 (stereo not given),inactive,
Cc1cc(Cl)ccc1COc1ccnn1-c1cc(C(=O)O)ccn1,inactive,
CC(C)Oc1ccc(C(=O)NC(CNC(=O)CN(C)C)Cc2ccc(-c3cn4cccc(C(C)O)c4n3)cc2)cc1Cl (stereo not given),inactive,

SMILES,Potency,"activity change, negative = inhibition"
Nc1nc(Nc2ccc(S(N)(=O)=O)cc2)n(C(=S)Nc2c(F)cccc2F)n1,inactive,
C[C@H](Oc1ccc(S(C)(=O)=O)cc1C(=O)N1CCN(c2ncc(C(F)(F)F)cc2F)CC1)C(F)(F)F,inactive,
CC(=O)O[C@H]1CC[C@H](C)[C@@]2(C)[C@H](OC(C)=O)c3c(C)coc3C(=O)[C@H]12,inactive,
CNC(=O)c1cccc(-c2ccc3c(N4CCOC[C@@H]4C)nc(N4CCOC[C@@H]4C)nc3n2)c1,inactive,
CC1=CC(=O)CC(C)(CO)C1(O)/C=C/C(C)O[C@@H]1O[C@H](CO)[C@@H](O)[C@H](O)[C@H]1O (stereo not given in full),inactive,
CC1CCC2(OC1)OC1CC3C4CC=C5CC(O)CC(O[C@@H]6OC[C@@H](O)[C@H](O)[C@H]6O)C5(C)C4CCC3(C)C1(O)C2C (stereo not given in full),inactive,
CCNC(=O)Nc1ccc(-c2nc3c(c(N4CCOC[C@@H]4C)n2)CCN(c2ncccn2)C3)cc1,inactive,
C[C@@H]1C(=O)O[C@H]2[C@@H](O)C34[C@H]5C[C@@H](C(C)(C)C)C36[C@@H](OC(=O)[C@@H]6O)O[C@@]4(C(=O)O5)[C@@]12O (stereo not given in full),inactive,
OC[C@H]1O[C@@H](OC[C@H]2O[C@@H](OC/C=C/c3ccccc3)[C@H](O)[C@@H](O)[C@@H]2O)[C@@H](O)[C@@H]1O,inactive,
Cc1cc2c(c(=O)[nH]1)OC(C(O)CC(C)C)O2 (stereo not given),inactive,
CC(=O)O[C@@H]1[C@@H](O)[C@H](O[C@H]2CC[C@]34C[C@]35CC[C@]3(C)[C@@H]([C@@]6(C)CC[C@@H](C(C)(C)O)O6)[C@@H](O)C[C@@]3(C)[C@@H]5C[C@H](O[C@@H]3O[C@H](CO)[C@@H](O)[C@H](O)[C@H]3O)[C@H]4C2(C)C)OC[C@H]1O,inactive,
COC(=O)N[C@@H](C)CNc1nccc(-c2cn(C(C)C)nc2-c2cc(Cl)cc(NS(C)(=O)=O)c2F)n1,inactive,
COc1cc(N2CCOCC2)ccc1Nc1ncc(Cl)c(Nc2ccccc2NS(C)(=O)=O)n1,inactive,
FC(F)(F)c1cc(-c2ncn(/C=C\c3nnco3)n2)cc(C(F)(F)F)c1,inactive,
O=C(O)c1cc2cccc([N+](=O)[O-])c2[nH]1,inactive,
C/C(=C\CC[C@@H](C)[C@H]1CC(O)[C@@]2(C)C3CC[C@H]4C(C)(C)[C@@H](OC5OCC(O)C(O)C5OC5OC(CO)C(O)C(O)C5O)CC[C@@]45C[C@@]35CC(O)[C@]12C)C(=O)O (stereo not given in full),inactive,
CC(C)N(CCCCOCC(=O)NS(C)(=O)=O)c1cnc(-c2ccccc2)c(-c2ccccc2)n1,inactive,
CC1(C)CCCC2(C)C(CO)C(CO)=CCC12 (stereo not given),inactive,
CC(=O)O[C@]1(C(C)=O)CC[C@H]2[C@@H]3C[C@H](C)C4=CC(=O)C=C[C@]4(C)[C@@]3(F)[C@@H](O)C[C@@]21C,inactive,
COc1ccccc1Oc1ccc(N(Cc2cccnc2)S(=O)(=O)CC(F)(F)F)cc1,inactive,
